Assay results taken from PubChem BioAssay (NCATS).

Molecular target: Glucocorticoid receptor (Homo sapiens) (UniProt P04150)
Test: GR-EFC Redistribution (AID 451)
Conditions: CHO-K1 GR-EFC translocation, beta-gal luminescence, 2 h; calls by dose curve
Outline: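 CHO-K1 cells stably expressing nuclear-localized β-gal enzyme acceptor and GR fused C-terminally to the enzyme donor fragment; ligand-driven nuclear translocation restores β-gal by complementation. Compounds titrated up to 46 uM final, 2 h at 37 °C; luminescence read.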
Potency is read from the fitted curve at half-maximal effect.

Sequence of Glucocorticoid receptor (Homo sapiens) (P04150 whole entry, looked up): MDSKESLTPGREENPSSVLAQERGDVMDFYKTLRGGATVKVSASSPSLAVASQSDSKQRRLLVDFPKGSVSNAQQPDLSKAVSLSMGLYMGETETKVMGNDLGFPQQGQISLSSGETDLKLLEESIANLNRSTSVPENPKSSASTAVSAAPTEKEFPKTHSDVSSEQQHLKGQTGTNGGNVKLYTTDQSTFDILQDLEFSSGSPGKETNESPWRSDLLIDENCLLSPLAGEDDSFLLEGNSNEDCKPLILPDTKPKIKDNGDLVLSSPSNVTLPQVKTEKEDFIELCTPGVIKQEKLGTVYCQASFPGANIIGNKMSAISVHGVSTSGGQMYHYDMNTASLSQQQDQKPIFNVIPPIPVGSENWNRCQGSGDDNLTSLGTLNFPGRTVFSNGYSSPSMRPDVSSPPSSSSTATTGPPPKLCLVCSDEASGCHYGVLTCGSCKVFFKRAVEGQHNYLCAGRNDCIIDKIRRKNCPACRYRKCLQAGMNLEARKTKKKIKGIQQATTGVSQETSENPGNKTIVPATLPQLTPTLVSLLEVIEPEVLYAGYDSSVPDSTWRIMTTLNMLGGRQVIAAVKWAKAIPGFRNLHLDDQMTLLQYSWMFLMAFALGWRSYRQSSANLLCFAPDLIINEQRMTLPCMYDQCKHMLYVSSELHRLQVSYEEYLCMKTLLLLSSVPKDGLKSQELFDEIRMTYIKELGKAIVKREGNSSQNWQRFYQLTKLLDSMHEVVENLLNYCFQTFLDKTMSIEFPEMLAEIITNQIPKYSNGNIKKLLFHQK

Potency, inactive:
Cc1ccccc1-c1cncnc1N1CCNCC1 > 46 µM
COCC(=O)N1CCC2(CC1)CN(Cc1nccs1)C2 > 46 µM
O=C(Oc1ccccc1)N1CCC2(CCCN(c3ccncc3)C2)CC1 > 46 µM
COc1ccc(Oc2ncc3nc(CCc4ccccc4)c(=O)n(C)c3n2)cc1 > 46 µM
COc1cccc(-c2nc(N3CCNCC3)c3ccccc3n2)c1 > 46 µM
COc1ccc(NC(=O)N2CC[C@@]3(CCCN(C(=O)c4ccncc4)C3)C2)cc1 > 46 µM
O=c1c(-c2cc(F)cc(F)c2)nc2cnc(Oc3ccccc3)nc2n1C[C@H]1CCCO1 > 46 µM
COCCn1c(=O)c(-c2ccc(F)cc2)nc2cnc(Oc3ccc(OC)cc3)nc21 > 46 µM
CN1CCN(c2ccnc(-c3ccccc3C(F)(F)F)n2)CC1 > 46 µM
c1ccc(C(c2ccccc2)N2CC3(CCNCC3)C2)cc1 > 46 µM
CS(=O)(=O)N1CCC2(CCCN(Cc3ccccc3)C2)CC1 > 46 µM
Cc1cccc(CNc2ccnc(-c3cccc(NS(C)(=O)=O)c3)n2)c1 > 46 µM
CN1CCN(c2nc(-c3cccc(NS(C)(=O)=O)c3)nc3ccccc23)CC1 > 46 µM
COc1ccccc1CN1CCC2(CC1)CCN(C(=O)c1cc(C(F)(F)F)cc(C(F)(F)F)c1)CC2 > 46 µM
COc1ccc(NC(=O)N2CCC3(CC2)CCN(C(=O)c2cc(C(F)(F)F)cc(C(F)(F)F)c2)CC3)cc1 > 46 µM
CN(C)Cc1ccccc1-c1ccc2ncnc(NCc3cccs3)c2c1 > 46 µM
O=c1c(CCc2ccccc2)nc2cnc(N3CCOCC3)nc2n1C[C@H]1CCCO1 > 46 µM
